± gives the standard deviation.
How the values were obtained:
Assay in all cases: peptide microarray binding signal (635 nm), min-max normalized on array (fraction of array maximum); higher = stronger binding
Conditions in all cases: peptide region: H2B 7-19
[1] = target: T1, HaloTag-ATRX ADD domain (163-292)
T1 chain: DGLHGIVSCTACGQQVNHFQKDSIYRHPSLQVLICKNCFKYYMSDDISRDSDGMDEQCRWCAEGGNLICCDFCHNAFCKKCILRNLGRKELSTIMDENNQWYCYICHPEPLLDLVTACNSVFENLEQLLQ
Method: (§1)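 Histone 13-mer peptides were synthesized as cellulose conjugates with a C-terminal 20-atom PEG linker and printed in triplicate on nitrocellulose. The sequence given is the unmodified backbone; PTMs (Kme1/2/3, Kac, Sph/Tph, Rme/Rme2a/Rme2s, Rcit) are listed in the label and the 'peptide modifications' condition. Slides were probed at 4 °C for 1 h with biotin-labelled (HQ)5-HaloTag reader fusions (ATRX-ADD, ING2-PHD) then streptavidin-Alexa647, or with rabbit histone antibodies then anti-rabbit Alexa647. The mean 635 nm signal of the triplicate spots was scaled 0-1 between the lowest and highest values on each array.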

[2] = target: HaloTag-ING2 PHD (mouse Ing2 200-280)
Method: as §1

[3] = target: anti-H3K4me3 antibody ab8580
Method: as §1

[4] = target: anti-H3K9me3 antibody ab8898
Method: as §1

[5] = peptide modifications: H2BS14ph, binder concentration: 1:2,000 dilution
[6] = peptide modifications: H2BS14ph, binder concentration: 1:10,000 dilution
[7] = peptide modifications: H2BK15ac H2BK16ac, binder concentration: 1:2,000 dilution
[8] = peptide modifications: H2BK15ac H2BK16ac, binder concentration: 1:10,000 dilution
[9] = peptide modifications: H2BK12ac H2BK15ac H2BK16ac, binder concentration: 1:2,000 dilution
[10] = peptide modifications: H2BK12ac H2BK15ac H2BK16ac, binder concentration: 1:10,000 dilution
[11] = peptide modifications: H2BK11ac H2BK15ac H2BK16ac, binder concentration: 1:2,000 dilution
[12] = peptide modifications: H2BK11ac H2BK15ac H2BK16ac, binder concentration: 1:10,000 dilution
[13] = peptide modifications: H2BK11ac H2BK15ac, binder concentration: 1:2,000 dilution
[14] = peptide modifications: H2BK11ac H2BK15ac, binder concentration: 1:10,000 dilution
[15] = peptide modifications: H2BK15ac, binder concentration: 1:2,000 dilution
[16] = peptide modifications: H2BK15ac, binder concentration: 1:10,000 dilution
[17] = peptide modifications: H2BK12ac, binder concentration: 1:2,000 dilution
[18] = peptide modifications: H2BK12ac, binder concentration: 1:10,000 dilution
[19] = peptide modifications: H2BK11ac, binder concentration: 1:2,000 dilution
[20] = peptide modifications: H2BK11ac, binder concentration: 1:10,000 dilution
[21] = peptide modifications: H2BK11ac H2BK16ac, binder concentration: 1:2,000 dilution
[22] = peptide modifications: H2BK11ac H2BK16ac, binder concentration: 1:10,000 dilution
[23] = peptide modifications: H2BK12ac H2BS14ph H2BK15ac H2BK16ac, binder concentration: 1:2,000 dilution
[24] = peptide modifications: H2BK12ac H2BS14ph H2BK15ac H2BK16ac, binder concentration: 1:10,000 dilution

B1: H2B 7-19 A P A P K K G Sph K K A V T (peptide)
chain: APAPKKGSKKAVT
[1]; peptide modifications: H2BS14ph, binder concentration: 50 nM
  peptide microarray binding signal: 0.00226 ± 0.00011
[1]; peptide modifications: H2BS14ph, binder concentration: 500 nM
  peptide microarray binding signal: 0.00381 ± 2.8e-05
[2]; peptide modifications: H2BS14ph, binder concentration: 10 nM
  peptide microarray binding signal: 0.00263 ± 3.9e-05
[2]; peptide modifications: H2BS14ph, binder concentration: 100 nM
  peptide microarray binding signal: 0.00163 ± 1.7e-05
[3]; [5]
  peptide microarray binding signal: 0.000302 ± 3.1e-06
[3]; [6]
  peptide microarray binding signal: 0.000799 ± 1.7e-05
[4]; [5]
  peptide microarray binding signal: 0.000438 ± 3.5e-05
[4]; [6]
  peptide microarray binding signal: 0.00075 ± 4e-05

B2: H2B 7-19 A P A P K K G S Kac Kac A V T (peptide)
chain: APAPKKGSKKAVT
[1]; peptide modifications: H2BK15ac H2BK16ac, binder concentration: 50 nM
  peptide microarray binding signal: 0.00539 ± 7.7e-05
[1]; peptide modifications: H2BK15ac H2BK16ac, binder concentration: 500 nM
  peptide microarray binding signal: 0.00995 ± 0.00033
[2]; peptide modifications: H2BK15ac H2BK16ac, binder concentration: 10 nM
  peptide microarray binding signal: 0.0115 ± 0.00069
[2]; peptide modifications: H2BK15ac H2BK16ac, binder concentration: 100 nM
  peptide microarray binding signal: 0.0164 ± 0.004
[3]; [7]
  peptide microarray binding signal: 0.00217 ± 0.0011
[3]; [8]
  peptide microarray binding signal: 0.00131 ± 5.7e-05
[4]; [7]
  peptide microarray binding signal: 0.00133 ± 5.4e-05
[4]; [8]
  peptide microarray binding signal: 0.00185 ± 6.1e-05

B3: H2B 7-19 A P A P K Kac G S Kac Kac A V T (peptide)
chain: APAPKKGSKKAVT
[1]; peptide modifications: H2BK12ac H2BK15ac H2BK16ac, binder concentration: 50 nM
  peptide microarray binding signal: 0.00505 ± 0.00068
[1]; peptide modifications: H2BK12ac H2BK15ac H2BK16ac, binder concentration: 500 nM
  peptide microarray binding signal: 0.00719 ± 0.0027
[2]; peptide modifications: H2BK12ac H2BK15ac H2BK16ac, binder concentration: 10 nM
  peptide microarray binding signal: 0.00621 ± 0.0005
[2]; peptide modifications: H2BK12ac H2BK15ac H2BK16ac, binder concentration: 100 nM
  peptide microarray binding signal: 0.00631 ± 0.00038
[3]; [9]
  peptide microarray binding signal: 0.00068 ± 9e-05
[3]; [10]
  peptide microarray binding signal: 0.001541 ± 1.5e-05
[4]; [9]
  peptide microarray binding signal: 0.00104 ± 4.9e-05
[4]; [10]
  peptide microarray binding signal: 0.00133 ± 4e-05

B4: H2B 7-19 A P A P Kac K G S Kac Kac A V T (peptide)
chain: APAPKKGSKKAVT
[1]; peptide modifications: H2BK11ac H2BK15ac H2BK16ac, binder concentration: 50 nM
  peptide microarray binding signal: 0.005642 ± 4e-05
[1]; peptide modifications: H2BK11ac H2BK15ac H2BK16ac, binder concentration: 500 nM
  peptide microarray binding signal: 0.0203 ± 0.002
[2]; peptide modifications: H2BK11ac H2BK15ac H2BK16ac, binder concentration: 10 nM
  peptide microarray binding signal: 0.00776 ± 0.00056
[2]; peptide modifications: H2BK11ac H2BK15ac H2BK16ac, binder concentration: 100 nM
  peptide microarray binding signal: 0.0162 ± 0.0017
[3]; [11]
  peptide microarray binding signal: 0.0139 ± 0.0047
[3]; [12]
  peptide microarray binding signal: 0.00245 ± 0.0001
[4]; [11]
  peptide microarray binding signal: 0.00378 ± 0.00028
[4]; [12]
  peptide microarray binding signal: 0.00254 ± 0.0001

B5: H2B 7-19 A P A P Kac K G S Kac K A V T (peptide)
chain: APAPKKGSKKAVT
[1]; peptide modifications: H2BK11ac H2BK15ac, binder concentration: 50 nM
  peptide microarray binding signal: 0.00295 ± 3.3e-05
[1]; peptide modifications: H2BK11ac H2BK15ac, binder concentration: 500 nM
  peptide microarray binding signal: 0.00457 ± 5.4e-05
[2]; peptide modifications: H2BK11ac H2BK15ac, binder concentration: 10 nM
  peptide microarray binding signal: 0.00686 ± 0.00014
[2]; peptide modifications: H2BK11ac H2BK15ac, binder concentration: 100 nM
  peptide microarray binding signal: 0.0056 ± 0.00049
[3]; [13]
  peptide microarray binding signal: 0.00319 ± 0.0012
[3]; [14]
  peptide microarray binding signal: 0.000913 ± 2.8e-05
[4]; [13]
  peptide microarray binding signal: 0.00104 ± 1.4e-05
[4]; [14]
  peptide microarray binding signal: 0.0015 ± 4.4e-05

B6: H2B 7-19 A P A P K K G S Kac K A V T (peptide)
chain: APAPKKGSKKAVT
[1]; peptide modifications: H2BK15ac, binder concentration: 50 nM
  peptide microarray binding signal: 0.00238 ± 6.4e-05
[1]; peptide modifications: H2BK15ac, binder concentration: 500 nM
  peptide microarray binding signal: 0.00448 ± 0.00011
[2]; peptide modifications: H2BK15ac, binder concentration: 10 nM
  peptide microarray binding signal: 0.00561 ± 0.00014
[2]; peptide modifications: H2BK15ac, binder concentration: 100 nM
  peptide microarray binding signal: 0.0039 ± 0.00027
[3]; [15]
  peptide microarray binding signal: 0.00308 ± 0.00021
[3]; [16]
  peptide microarray binding signal: 0.000742
[4]; [15]
  peptide microarray binding signal: 0.0006645 ± 5.9e-06
[4]; [16]
  peptide microarray binding signal: 0.000807

B7: H2B 7-19 A P A P K Kac G S K K A V T (peptide)
chain: APAPKKGSKKAVT
[1]; peptide modifications: H2BK12ac, binder concentration: 50 nM
  peptide microarray binding signal: 0.00335 ± 0.0001
[1]; peptide modifications: H2BK12ac, binder concentration: 500 nM
  peptide microarray binding signal: 0.0041 ± 0.00068
[2]; peptide modifications: H2BK12ac, binder concentration: 10 nM
  peptide microarray binding signal: 0.00471 ± 0.00015
[2]; peptide modifications: H2BK12ac, binder concentration: 100 nM
  peptide microarray binding signal: 0.00737 ± 0.00077
[3]; [17]
  peptide microarray binding signal: 0.000208 ± 4.5e-06
[3]; [18]
  peptide microarray binding signal: 0.000799 ± 1.7e-05
[4]; [17]
  peptide microarray binding signal: 0.00116 ± 0.00021
[4]; [18]
  peptide microarray binding signal: 0.00213 ± 0.00019

B8: H2B 7-19 A P A P Kac K G S K K A V T (peptide)
chain: APAPKKGSKKAVT
[1]; peptide modifications: H2BK11ac, binder concentration: 50 nM
  peptide microarray binding signal: 0.00367 ± 0.00044
[1]; peptide modifications: H2BK11ac, binder concentration: 500 nM
  peptide microarray binding signal: 0.00667 ± 0.0024
[2]; peptide modifications: H2BK11ac, binder concentration: 10 nM
  peptide microarray binding signal: 0.00227 ± 7.3e-05
[2]; peptide modifications: H2BK11ac, binder concentration: 100 nM
  peptide microarray binding signal: 0.00432 ± 0.00029
[3]; [19]
  peptide microarray binding signal: 0.000264 ± 1.1e-05
[3]; [20]
  peptide microarray binding signal: 0.000628 ± 6.7e-06
[4]; [19]
  peptide microarray binding signal: 0.000408
[4]; [20]
  peptide microarray binding signal: 0.000519 ± 5.6e-06

B9: H2B 7-19 A P A P Kac K G S K Kac A V T (peptide)
chain: APAPKKGSKKAVT
[1]; peptide modifications: H2BK11ac H2BK16ac, binder concentration: 50 nM
  peptide microarray binding signal: 0.00401 ± 5.5e-05
[1]; peptide modifications: H2BK11ac H2BK16ac, binder concentration: 500 nM
  peptide microarray binding signal: 0.0108 ± 0.00051
[2]; peptide modifications: H2BK11ac H2BK16ac, binder concentration: 10 nM
  peptide microarray binding signal: 0.00788 ± 0.0021
[2]; peptide modifications: H2BK11ac H2BK16ac, binder concentration: 100 nM
  peptide microarray binding signal: 0.00751 ± 0.00032
[3]; [21]
  peptide microarray binding signal: 0.00815 ± 0.00023
[3]; [22]
  peptide microarray binding signal: 0.00108 ± 1.9e-05
[4]; [21]
  peptide microarray binding signal: 0.00178 ± 9e-05
[4]; [22]
  peptide microarray binding signal: 0.00133 ± 4.6e-05

B10: H2B 7-19 A P A P K Kac G Sph Kac Kac A V T (peptide)
chain: APAPKKGSKKAVT
[1]; peptide modifications: H2BK12ac H2BS14ph H2BK15ac H2BK16ac, binder concentration: 50 nM
  peptide microarray binding signal: 0.00257 ± 9.2e-05
[1]; peptide modifications: H2BK12ac H2BS14ph H2BK15ac H2BK16ac, binder concentration: 500 nM
  peptide microarray binding signal: 0.00224 ± 5e-05
[2]; peptide modifications: H2BK12ac H2BS14ph H2BK15ac H2BK16ac, binder concentration: 10 nM
  peptide microarray binding signal: 0.005013 ± 2.5e-05
[2]; peptide modifications: H2BK12ac H2BS14ph H2BK15ac H2BK16ac, binder concentration: 100 nM
  peptide microarray binding signal: 0.00213 ± 9.1e-05
[3]; [23]
  peptide microarray binding signal: 0.000793 ± 0.00015
[3]; [24]
  peptide microarray binding signal: 0.000799 ± 8.3e-06
[4]; [23]
  peptide microarray binding signal: 0.000423 ± 8.2e-06
[4]; [24]
  peptide microarray binding signal: 0.0011 ± 4e-05

Source: the supplement of paper PMC4022240
